Source: PubChem BioAssay (Broad Institute)
An excerpt weighted towards active compounds, which were near 1.1% of everything screened.
FadD28 binding: M. tuberculosis FadD28 bisubstrate binding inhibition | FadD28 bisubstrate probe binding, fluorescence polarization | inhibition, % at 12.5 µM | actives 0.22% (n = 360,000) | AID 588549; in the data active means inhibition above about 8.5%, passing the limit was not always enough; inconclusive means no clear call, values can overlap the other calls
PfHsp40 rescue: compounds rescuing yeast from Plasmodium falciparum HSP40 toxicity | S. cerevisiae expressing PfHsp40, growth rescue, ATP luminescence | actives 0.68% (n = 340,000) | growth rescue, % at 12.5 µM | AID 504582; in the data active means growth rescue above about 28%, passing the limit was not always enough; inconclusive means no clear call, values can overlap the other calls;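 further: yeast W303a lacking pdr1 and pdr3 grown in galactose medium; growth measured after three days at 30 °C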
BioA inh: BioA (M. tuberculosis) enzyme inhibition; AID 602481; purified M. tuberculosis BioA enzyme, plate reader; inhibition, % at 9.99 µM; actives 0.096% (n = 360,000); in the data active means inhibition above about 40%; inconclusive means no clear call, values can overlap the other calls
Y pestis TopoI: blocks Yersinia pestis topoisomerase I activity; Y. pestis Topo-I cleavage product accumulation, plate reader; activity, % at 10 µM; actives 0.064% (n = 360,000); AID 504884; in the data active means activity above about 50%, passing the limit was not always enough; inconclusive means no clear call, values can overlap the other calls
PrP 5UTR inh: inhibition of PrP 5' UTR reporter expression | cell-based PrP 5' UTR mRNA reporter, plate reader | inhibition, % (no concentration beside the values) | actives 0.35% (n = 340,000); in the data active means inhibition above about 52%; further: 0 = median of the neutral control wells
Starred values were filed as active, the others as inactive; ? = inconclusive; . = no result shown.

SMILES	FadD28 binding	PfHsp40 rescue	BioA inh	Y pestis TopoI	PrP 5UTR inh
Cc1cccc(C)c1NS(=O)(=O)c1ccc(-c2cnc(C3CC3)o2)cc1	-6	283*	1	8	30
COc1ccc(NC(=O)NNC(=O)c2cc3ccccc3cc2O)cc1	-3	90*	-2	10	-33
C/C(CC(=O)N1CCCC1)=N\NC(=O)c1cc2ccccc2cc1O	-2	2	.	-4	3
C[C@H]1CCCCO[C@@H](CN(C)CC2CCCCC2)[C@@H](C)CN([C@@H](C)CO)C(=O)c2cc(NS(=O)(=O)c3cccs3)ccc2O1	.	.	3	.	.
NC(=O)c1ccc(-n2nnnc2SCC(=O)c2ccc(O)c(O)c2)cc1	-4	0	.	5	6
Cc1ccc(S(=O)(=O)N(CCCO)CC(O)CON=C2c3ccccc3-c3ccccc32)cc1 (configuration not stated)	-7	29*	.	21	-20
COc1ccc(CN(C)C[C@@H]2Oc3ccc(NC(=O)Nc4ccc(F)cc4)cc3C(=O)N([C@H](C)CO)C[C@H]2C)cc1	.	.	-2	.	.
CCN(CCO)C1CC(=O)N(c2ccccc2C)C1=O (configuration not stated)	-4	75*	2	-3	-20
CCOc1ccccc1N(CC(=O)Nc1cccnc1)S(C)(=O)=O	-3	-1	11	-6	-20
Cc1ccc(S(=O)(=O)Nc2ccc3c(c2)CC(=O)N([C@@H](C)CO)C[C@H](C)[C@H](CN(C)C(=O)Nc2cccc4ccccc24)O3)cc1	.	.	-3	.	.
c1ccc(CSc2ccc(-c3ccccn3)nn2)cc1	-2	112*	0	-13	-68
C[C@H](O)C#Cc1ccc2c(c1)O[C@H](CN(C)C(=O)CC1CC1)[C@@H](C)CN([C@H](C)CO)S2(=O)=O	.	.	0	.	.
C[C@H]1CN([C@@H](C)CO)C(=O)c2cc(/C=C/c3ccccc3)cnc2O[C@H]1CN(C)S(C)(=O)=O	.	.	4	.	.
COC(=O)c1ccc([N+](=O)[O-])c(CS(=O)(=O)c2ccc(Cl)cc2)c1	-2	-2	8	-3	-1
COc1cccc(-c2sc3ccc(OC)cc3c2-c2ccc(O)cc2)c1	-3	103*	-1	8	-3
COC(=O)c1cc(=O)n(-c2ccc(C(F)(F)F)cc2)[nH]1	3	190*	-3	-3	-13
CC(C)NC(=O)N(C)C[C@@H]1OCCCC[C@@H](C)Oc2ccc(NS(=O)(=O)c3cccs3)cc2C(=O)N([C@H](C)CO)C[C@H]1C	.	.	-1	.	.
C[C@@H](O)C#Cc1ccc([C@H]2[C@@H](CO)N3CCCCN(C(=O)Nc4ccccc4)C[C@H]23)cc1	.	.	-11	.	.
COc1ccc(C(=O)CC(=O)c2ccccc2O)cc1	-3	-1	3	-11	-59
O=C(COC(=O)c1cc(F)c(F)cc1Cl)NC1CC1	-2	0	.	2	-25
Cc1ccc(S(=O)(=O)NN=C2C3CC4CC(C3)CC2C4)cc1	-1	0	.	9	4
COC(=O)CSc1nc2cc3c(cc2cc1C)OCCO3	-4	163*	-2	4	-14
CC(=O)N1c2c(cc(Br)cc2S(=O)(=O)N2CCN(c3ccccn3)CC2)CC1C (configuration not stated)	3	52*	0	33	-13
COCC(=O)N1[C@H](CO)[C@@H]2c3ccccc3N(C(=O)Nc3cc(F)ccc3F)C[C@@H]21	.	.	4	.	.
CC1CCc2c(C(=O)Nc3ccccn3)csc2C1 (configuration not stated)	0	265*	.	2	-103
SMILES	FadD28 binding	PfHsp40 rescue	BioA inh	Y pestis TopoI	PrP 5UTR inh
Cc1ccc(C2(c3ccc(C)cc3)CC2C(=O)Nc2ccc([N+](=O)[O-])cc2O)cc1 (configuration not stated)	-7	273*	-1	-35	-22
CC(=O)N1CC(=O)Nc2ccc(Br)cc2C1c1ccc(F)cc1 (configuration not stated)	.	85*	0	3	-6
COc1ccc(-n2nnnc2SCC(=O)c2ccc(O)c(O)c2)cc1	12*	-2	-1	-8	-19
O=C(CCN1CCOCC1)N/N=C/c1cc(Br)cc(Br)c1O	-2	40*	3	-4	-10
C/C(CC(=O)Nc1ccccn1)=N\NC(=O)c1ccc2ccccc2c1	0	0	.	1	-31
CSC(=NCc1ccc(F)cc1)NS(=O)(=O)c1cccs1	-2	0	.	-1	-16
CS/C(=N\S(=O)(=O)c1ccc(N)cc1)NS(=O)(=O)c1cccs1	30*	2	4	2	4
CCOc1ccc2c(c1)C(C)=CC(C)(C)N2S(=O)(=O)c1ccc(NC(C)=O)cc1	-8	1	3	32	78*
